Screens from PubChem BioAssay.
Hits are enriched below; roughly 2.5% of the tested compounds scored in any of these assays.
ASK1 primary: human ASK1 kinase inhibition, primary screen. inhibition, % at 7.44 µM. AlphaScreen MKK6 phosphorylation by ASK1, luminescence. hit rate 0.99% among 22,000. AID 1159602. Q99683; in the data active = inhibition above about 35%;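 note: 0% = median of compound wells and 100% = no enzyme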
ULK1 primary: blocks human autophagy kinase ULK1; hit rate 1.9% among 30,000; AlphaScreen Atg13 phosphorylation by ULK1, luminescence; inhibition, % at 5.96 µM; in the data active = inhibition above about 43%;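 note: 0% = median of compound wells and 100% = no enzyme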
* marks the source's active call; other numbers are inactive results; . = no result shown; ! = a repeat was not active.

SMILES	ASK1 primary	ULK1 primary
c1cncc(CNc2nc(NCCN3CCOCC3)nc3c2ncn3-c2ccsc2)c1	5	10
COc1nc(NCCN(C(C)C)C(C)C)nc(-c2ccc(N3CCOCC3)nc2)n1	2	6
COc1ccc(C(=O)c2oc3ccc(NC(C)=O)cc3c2C)cc1	.	58*
CC(C)n1c(N2CCN(Cc3ccc4c(c3)OCO4)CC2)nc2c(NC3CCN(Cc4ccccc4)CC3)ncnc21	17	-3
CN(C)CCOc1cc(-c2ccnc(N)n2)ccc1NC(=O)[C@H]1COc2ccccc2O1	-3	-2
CNC(=O)c1cc(F)ccc1Nc1cc(Nc2ccc3c(c2)CC(=O)N3)ncc1C(F)(F)F	16	66*
O=C(NCCCN1CCCC1=O)c1cccc(NCCCN2CCCC2=O)c1	2	-13
CCN(CC)C(=O)C1CCCN(c2ncc(C(=O)Nc3ccc(Oc4ccccc4)cc3)s2)C1 (stereo not given)	4	-5
CCNc1ccc(N2CCC(C(=O)NCCc3ccc(OC)cc3)CC2)nn1	-1	2
Cn1cc(-c2ccc3cnc(Nc4ccc(-n5cnc(N6CCOCC6)n5)cc4)nc3n2)cn1	22	7
Cc1cc(Nc2ccccc2)nc(-c2csc3ccccc23)n1	-7	-19
Cc1ncn(-c2ccc(Nc3ncc4cccc(-c5cnn(CC6CC6)c5)c4n3)cc2)n1	3	64*
Cc1cc(N)nc(-c2ccc(C(=O)NC3CC3)cc2)n1	3	56*
Nc1cccc(-c2nc(NCc3ccccc3)c3[nH]cnc3n2)c1	-1	-4
O=C(/C=C/c1ccccc1)Nc1nc(CC(=O)NCc2ccc(F)cc2)cs1	.	57*
CC(C)n1cc(-c2ccc3cnc(Nc4ccc(-n5cnc(N6CCOCC6)n5)cc4)nc3c2Cl)cn1	3	53*
CC(C)(C)Cc1nnc(NC(=O)Cc2ccc(F)cc2)s1	.	0
CC(=O)Nc1ccc(Nc2cc(Nc3ccncn3)nc(N)n2)cc1	4	5
COc1ccc(N2CCOCC2)cc1Nc1cc(Nc2ccccn2)c(C(F)(F)F)cn1	20	17
CC(=O)c1cccc(-c2nc3c(NCc4ccccc4)ncnc3n2C(C)C)c1	0	0
CCOc1cc(/C=N/N2C(=O)C3C(C2=O)C2C=CC3C23CC3)ccc1O (stereo not given)	.	5
CC(C)n1cnc2c(Nc3ccccc3)nc(Nc3nc4ccccc4n3C)nc21	4	14
Cc1nn(C)c(C)c1-c1nccc(NCc2nc3ccccc3[nH]2)n1	-13	6
CNC(=O)c1ncccc1Nc1cc(Nc2ccc(N3CCOCC3)cc2OC)ncc1C(F)(F)F	24	46*
c1cc(Nc2ccc3nc[nH]c3c2)cc(Nc2ccc(N3CCOCC3)cc2)n1	11	3
SMILES	ASK1 primary	ULK1 primary
FC(F)(F)c1ccc(Nc2nc(NCc3cccnc3)c3ncn(-c4ccsc4)c3n2)cc1	-3	-11
c1ccc(Nc2nc(Nc3ccc(N4CCOCC4)cc3)c3[nH]cnc3n2)nc1	8	7
CC(C)n1cnc2c(Nc3ccc(Oc4ccccc4)cc3)nc(Nc3cccnc3)nc21	15	8
CC(=O)c1cccc(-c2nc(NCc3cccc(C(F)(F)F)c3)c3ncn(Cc4ccc(C(F)(F)F)cc4)c3n2)c1	5	-12
CCOc1cc(/C=N\NC(=O)c2n[nH]c3c2CCCC3)ccc1O	.	44*
N[C@H](Cc1cccc(C(F)(F)F)c1)c1nc2ccc(-c3ccncc3)cc2[nH]1	7	-12
COc1cc(Nc2nc(-c3ccccc3)ncc2C)cc(OC)c1OC	16	49*
C=C(NC(=O)C(=C)NC(=O)c1csc(C2=NC3c4csc(n4)C4NC(=O)c5csc(n5)C(C(C)(O)C(C)O)NC(=O)C5CSC(=N5)C(=CC)NC(=O)C(C(C)O)NC(=O)c5csc(n5)C3(CC2)NC(=O)C(C)NC(=O)C(=C)NC(=O)C(C)NC(=O)C(C(C)CC)NC2C=Cc3c(C(C)O)cc(nc3C2O)C(=O)OC4C)n1)C(N)=O (stereo not given)	.	43*
O=C(Nc1ccc(-c2cn[nH]c2)cc1)N1CCc2ccccc2C1	14	2
COc1ccc(-c2cc(NCCN3CCOCC3)ncn2)cc1	-9	3
C=CCN1CCN(c2c(Cl)cccc2NC(=O)c2cc(C)on2)CC1	8	-6
COc1cc(Nc2nc(N3CCN(c4ccccn4)CC3)nc3c2ncn3Cc2ccc(C(F)(F)F)cc2)cc(OC)c1OC	27	-16
COc1cc(Nc2nc(N3CCc4ccccc4C3)nc3c2ncn3C2CCCCC2)cc(OC)c1OC	21	-1
Cn1ncnc1-c1ccccc1Nc1nc(Nc2ccc(N3CCOCC3)cc2)ncc1Cl	-8	78*
Cc1ccc(-c2cccc3cnc(Nc4ccc(-n5cnc(-c6ccccn6)n5)cc4)nc23)cn1	-20	-17
Cn1cc(-c2nc(Nc3ccc(-n4cnc(N5CCC(O)CC5)n4)cc3)ncc2F)cn1	-40	58*
CNC(=O)c1ncccc1Nc1cc(Nc2ccc(C(=O)N(C)C)cc2OC)ncc1C(F)(F)F	16	24
Cn1nccc1Nc1nc(C(=O)Nc2ccc(N3CCOCC3)cc2)cs1	2	5
Cc1cnc(N2CCN(Cc3ccc4c(c3)OCO4)CC2)nc1NCc1cccc(C(F)(F)F)c1	-1	-16
FC(F)(F)c1ccc(Nc2nc(NCc3cccc(C(F)(F)F)c3)c3[nH]cnc3n2)cc1	-9	-13
CC(C)n1cnc2c(Nc3ccccc3)nc(N3CCOCC3)nc21	2	17
Cc1cc(-c2ccc(N=Nc3c(S(=O)(=O)O)cc4cc(S(=O)(=O)O)cc(N)c4c3O)c(C)c2)ccc1N=Nc1c(S(=O)(=O)O)cc2cc(S(=O)(=O)O)cc(N)c2c1O	.	81*
COc1cc(Nc2nc(NC3CC3)c3[nH]cnc3n2)cc(OC)c1OC	-6	62*
CCN1CCN(c2c(Cl)cccc2NC(=O)c2ccc(Br)s2)CC1	-12	-5
c1ccc(Nc2nc(NC3CC3)c3ncn(C4CCCCC4)c3n2)nc1	1	-11
SMILES	ASK1 primary	ULK1 primary
CCCNC(=O)c1cccc(Nc2nccc3ccccc23)n1	-9	-8
N#Cc1cc(-c2ccnc(Nc3ccc(N4CCOCC4)cc3)n2)cc(N2CCNCC2)c1	35	78*
O=C(c1cccc(Nc2nccc(-c3ccc4c(=O)[nH]c(C5CC5)nc4c3)n2)c1)N1CCCC1	-17	65*
C=CCOCCOc1cc(-c2cn[nH]c2)ccc1NC(=O)C1COc2ccc(OC)cc2C1 (stereo not given)	69*	18
CC(=O)Nc1cc(-c2ccccc2)no1	.	-14
c1ccc(Nc2nc(NC3CC3)c3[nH]cnc3n2)cc1	-2	42
COc1cc(N2CCOCC2)ccc1Nc1ncc(Cl)c(Nc2ccccc2C(=O)NC2CC2)n1	-3	12
CC(C)N(Cc1cccc(F)c1)C(=O)Nc1ccc(-c2cn[nH]c2)cc1	-8	-8
OC1CCC(Nc2nc(Nc3ccccc3)c3ncn(-c4ccccc4)c3n2)CC1 (stereo not given)	-1	3
Cc1ncn(-c2ccc(Nc3nccc(-c4ccc(N5CCCC(CO)C5)c(C#N)c4)n3)cc2)n1 (stereo not given)	0	65*
COc1cnc(Nc2ccc(N3CCOCC3)cc2)nc1Nc1ccc(N2CCOCC2)cc1	-2	17
Cc1cncc2cccc(S(=O)(=O)N3CCCNC[C@@H]3C)c12	-9	81*!
CC(=O)Nc1ccc(Nc2ccnc(Nc3ccccn3)n2)cc1	5	6
CCN(CC)C(=O)C1CCCN(c2cc(C(=O)Nc3ccc(NC(C)=O)cc3)ccn2)C1 (stereo not given)	-19	6
Fc1cc(-c2nc(Nc3cccc(CN4CCCC4)c3)ncc2F)cc(N2CCOCC2)c1	11	70*
CCNc1nc(Nc2cc(OC)c(OC)c(OC)c2)c2ncn(C(C)C)c2n1	8	-21
